Data taken from PubChem BioAssay AID1159580 (chemical genetic matrix, 2015).
Hit rate of the full screen: of about 5,500 compounds, about 2,000 (36%) were called active. About 18% were inconclusive and are not listed. Cut-off read from the data, not from the text of the source: active = normalized growth mostly below about 0.91 (no sharp cut-off); inconclusive = no clear call, values can overlap the other calls; inactive = mostly above about 0.92. This is one part of the list.

Test: chemical genetic growth profiling, strain panel (AID 1159580);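 note: tested at 20 µM; growth read once vehicle control cultures reached saturation at 30 °C; 1 = growth at the plate median or of vehicle wells; lower values mean less growth of the strain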
Settings: growth OD
[1] = S. cerevisiae deletion strains, locus YAL013W, strain DEP1, active compounds read low
[2] = S. cerevisiae deletion strains, locus YBR229C, strain ROT2, active compounds read low
[3] = S. cerevisiae deletion strains, locus YCL061C, strain MRC1, active compounds read low
[4] = S. cerevisiae deletion strains, locus YDL101C, strain DUN1, active compounds read low
[5] = S. cerevisiae deletion strains, locus YDR150W, strain NUM1, active compounds read low
[6] = S. cerevisiae deletion strains, locus YEL061C, strain CIN8, active compounds read low
[7] = S. cerevisiae deletion strains, locus YGR078C, strain PAC10, active compounds read low
[8] = S. cerevisiae deletion strains, locus YHR030C, strain SLT2, active compounds read low
[9] = S. cerevisiae deletion strains, locus YHR087W, strain rtc3, active compounds read low
[10] = S. cerevisiae deletion strains, locus YJR043C, strain POL32, active compounds read low
[11] = S. cerevisiae deletion strains, locus YJR075W, strain HOC1, active compounds read low
[12] = S. cerevisiae deletion strains, locus YKL190W, strain CNB1, active compounds read low
[13] = S. cerevisiae deletion strains, locus YLR039C, strain RIC1, active compounds read low
[14] = S. cerevisiae deletion strains, locus YLR058C, strain SHM2 (second series), active compounds read low
[15] = S. cerevisiae deletion strains, locus YLR085C, strain ARP6, active compounds read low
[16] = S. cerevisiae deletion strains, locus YLR262C, strain YPT6, active compounds read low
[17] = S. cerevisiae deletion strains, locus YML094W, strain GIM5, active compounds read low
[18] = S. cerevisiae deletion strains, locus YMR219W, strain ESC1, active compounds read low
[19] = S. cerevisiae deletion strains, locus YMR263W, strain SAP30, active compounds read low
[20] = S. cerevisiae deletion strains, locus YMR307W, strain GAS1, active compounds read low
[21] = S. cerevisiae deletion strains, locus YNL128W, strain TEP1, active compounds read low
[22] = S. cerevisiae deletion strains, locus YNL153C, strain GIM3, active compounds read low
[23] = S. cerevisiae deletion strains, locus YNL298W, strain CLA4 (second series), active compounds read low
[24] = S. cerevisiae deletion strains, locus YNL322C, strain KRE1, active compounds read low
[25] = S. cerevisiae deletion strains, locus YNR030W, strain Alg12, active compounds read low
[26] = S. cerevisiae deletion strains, locus YPL055C, strain LGE1, active compounds read low
[27] = S. cerevisiae deletion strains, locus YPL241C, strain CIN2, active compounds read low
[28] = S. cerevisiae deletion strains, locus YPR135W, strain CTF4, active compounds read low

Measured: normalized growth

Cc1ccc2cc(NC(=O)c3ccco3)ccc2n1
active: [6] 0.895 | [8] 0.309 | [12] 0.9 | [15] 0.286 | [20] 0.518 | [23] 0.807 | [25] 0.841 | [27] 0.804 | [28] 0.385
inactive: [1] 0.987 | [2] 0.998 | [3] 0.991 | [4] 1.02 | [5] 0.901 | [7] 0.989 | S. cerevisiae deletion strains, locus YGR229C, strain SMI1, active compounds read low 0.989 | [9] 1.01 | [10] 0.998 | [11] 0.994 | [13] 0.972 | [14] 1.01 | [16] 1.01 | [17] 0.96 | [18] 1 | [19] 0.938 | [21] 0.962 | [22] 1 | [24] 1.01 | [26] 0.92

O=C(Nc1ccccc1)NC1CCCC1
inactive: [1] 1.02 | [2] 0.983 | [3] 1.02 | [4] 0.989 | S. cerevisiae deletion strains, locus YDL134C, strain PPH21, active compounds read low 1.01 | [5] 0.983 | [6] 0.965 | [7] 1.01 | [8] 1.07 | [9] 0.997 | [10] 1.04 | [11] 0.992 | [12] 0.991 | [13] 1.01 | [14] 0.997 | [15] 0.991 | [16] 1.05 | [17] 0.96 | [18] 0.997 | [19] 1.01 | [20] 1.03 | [21] 0.941 | [22] 1.01 | [23] 0.985 | [24] 0.996 | [25] 1 | [26] 1.02 | [27] 0.99 | [28] 1.13

CCc1ccccc1NC(C)=O
inactive: [1] 1.04 | [2] 1 | [4] 1.01 | [5] 1.01 | [6] 1.02 | [7] 1 | [8] 1.08 | [9] 1.01 | S. cerevisiae deletion strains, locus YJL187C, strain SWE1, active compounds read low 1 | [10] 0.995 | [11] 0.997 | [13] 0.992 | [14] 0.997 | [15] 1.01 | [16] 1.06 | [17] 1.03 | [18] 1.01 | [19] 0.998 | [20] 0.972 | [22] 1.01 | [23] 1.03 | [24] 0.993 | [25] 1.03 | [26] 0.901 | [27] 1.01 | [28] 1.24 | S. cerevisiae strains, strain wild type, active compounds read low 0.985
